Test results from the supplement of paper PMC8728848.
The full list was thinned out, with the strongest signals kept by preference.

Legend:
Experiment in all cases: glycan array binding signal (z-score within array); higher = stronger binding
Settings in all cases: glycan notation: IUPAC condensed, linker removed
[1] = tested on: Fuc(a1-2)[GalNAc(a1-3)]Gal(b1-3)GlcNAc(b1-3)GalNAc
Summary of the method: (§1)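 Glycan array data came from 3228 arrays in the Consortium for Functional Glycomics database, and only arrays with an available protein sequence were kept. Glycan names were put into IUPAC-condensed notation, and columns mapping to the same glycan were averaged. The binding signal is a within-array Z-score, averaged across arrays of one protein sequence run at different concentrations or buffers and across linkers. A negative Z-score can be read as non-binding.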

[2] = tested on: Fuc(a1-2)[GalNAc(a1-3)]Gal(b1-4)GlcNAc(b1-2)Man(a1-3)[Fuc(a1-2)[GalNAc(a1-3)]Gal(b1-4)GlcNAc(b1-2)Man(a1-6)]Man(b1-4)GlcNAc(b1-4)GlcNAc
Summary of the method: as §1

[3] = tested on: Fuc(a1-2)[GalNAc(a1-3)]Gal(b1-4)GlcNAc(b1-3)Gal(b1-4)GlcNAc(b1-3)Gal(b1-4)GlcNAc
Summary of the method: as §1

[4] = tested on: Fuc(a1-2)[GalNAc(a1-3)]Gal(b1-4)GlcNAc(b1-3)Gal(b1-4)GlcNAc
Summary of the method: as §1

[5] = tested on: Fuc(a1-2)[GalNAc(a1-3)]Gal(b1-4)GlcNAc(b1-6)GalNAc
Summary of the method: as §1

[6] = tested on: Fuc(a1-2)[GalNAc(a1-3)]Gal(b1-3)GlcNAc(b1-6)GalNAc
Summary of the method: as §1

[7] = tested on: Fuc(a1-2)[GalNAc(a1-3)]Gal(b1-4)GlcNAc(b1-3)GalNAc
Summary of the method: as §1

[8] = tested on: Fuc(a1-2)[GalNAc(a1-3)]Gal(b1-3)GlcNAc(b1-2)Man(a1-3)[Fuc(a1-2)[GalNAc(a1-3)]Gal(b1-3)GlcNAc(b1-2)Man(a1-6)]Man(b1-4)GlcNAc(b1-4)GlcNAc
Summary of the method: as §1

[9] = tested on: Fuc(a1-2)[GalNAc(a1-3)]Gal(b1-4)GlcNAc(b1-2)Man
Summary of the method: as §1

[10] = tested on: Fuc(a1-2)[GalNAc(a1-3)]Gal(b1-3)GlcNAc
Summary of the method: as §1

Sequence of CHI3L1 (Homo sapiens), P36222 (P36222 whole entry): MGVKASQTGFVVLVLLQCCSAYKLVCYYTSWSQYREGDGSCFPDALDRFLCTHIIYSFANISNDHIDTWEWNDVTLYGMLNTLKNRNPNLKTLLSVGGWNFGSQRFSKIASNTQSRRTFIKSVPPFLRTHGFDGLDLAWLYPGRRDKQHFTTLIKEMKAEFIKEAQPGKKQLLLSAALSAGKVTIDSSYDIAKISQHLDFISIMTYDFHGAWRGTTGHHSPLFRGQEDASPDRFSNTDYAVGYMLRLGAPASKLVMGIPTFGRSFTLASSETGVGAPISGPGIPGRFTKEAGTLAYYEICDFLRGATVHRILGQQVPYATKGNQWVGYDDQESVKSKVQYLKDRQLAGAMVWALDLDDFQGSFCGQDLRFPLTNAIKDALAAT
Sequence of PILRb (Mus musculus), Q2YSF2 (Q2YSF2 entry or part of it): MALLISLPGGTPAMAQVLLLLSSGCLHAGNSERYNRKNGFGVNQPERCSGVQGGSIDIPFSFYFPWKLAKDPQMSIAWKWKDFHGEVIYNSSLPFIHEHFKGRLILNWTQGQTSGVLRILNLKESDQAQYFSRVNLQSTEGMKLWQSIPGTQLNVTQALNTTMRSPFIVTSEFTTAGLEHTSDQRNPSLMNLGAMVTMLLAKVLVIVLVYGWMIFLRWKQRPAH
Sequence of Avaren (Actinomycete K97) (chain, as listed by the source): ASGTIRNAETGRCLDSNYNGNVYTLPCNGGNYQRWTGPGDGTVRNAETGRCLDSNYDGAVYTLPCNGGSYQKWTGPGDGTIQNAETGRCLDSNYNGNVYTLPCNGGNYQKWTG
Sequence of Aggrecan (Rattus norvegicus), NP_071526 (chain, as listed by the source): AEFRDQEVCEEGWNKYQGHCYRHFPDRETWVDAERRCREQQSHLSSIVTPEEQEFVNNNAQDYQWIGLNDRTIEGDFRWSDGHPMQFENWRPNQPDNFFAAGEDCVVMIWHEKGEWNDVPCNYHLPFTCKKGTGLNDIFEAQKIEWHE
Sequence of 6RG (Lolium perenne), B9U140 (B9U140 entry or part of it): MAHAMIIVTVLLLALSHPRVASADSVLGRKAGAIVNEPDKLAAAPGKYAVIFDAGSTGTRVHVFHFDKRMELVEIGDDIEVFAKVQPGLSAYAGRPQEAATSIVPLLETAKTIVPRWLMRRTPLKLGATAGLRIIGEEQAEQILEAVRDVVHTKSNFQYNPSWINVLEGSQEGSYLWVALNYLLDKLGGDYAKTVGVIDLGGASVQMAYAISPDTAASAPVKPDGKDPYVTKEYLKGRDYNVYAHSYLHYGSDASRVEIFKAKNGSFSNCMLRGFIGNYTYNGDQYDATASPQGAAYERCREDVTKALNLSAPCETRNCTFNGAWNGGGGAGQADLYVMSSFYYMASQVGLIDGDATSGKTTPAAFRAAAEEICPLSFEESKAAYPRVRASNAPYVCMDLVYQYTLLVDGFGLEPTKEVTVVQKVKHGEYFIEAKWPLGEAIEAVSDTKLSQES

PILRb (Mus musculus), Q2YSF2
glycan array binding signal (z-score) [1]: 1.35 | glycan array binding signal (z-score) [2]: -0.328 | glycan array binding signal (z-score) [3]: -0.069

Siglec-8 (Homo sapiens), Q9NYZ4
glycan array binding signal (z-score) ([4]; mutation: R125K): -0.346 | glycan array binding signal (z-score) ([5]; mutation: R125K): -0.119

Avaren (Actinomycete K97)
glycan array binding signal (z-score) [6]: -0.139

CHI3L1 (Homo sapiens), P36222
glycan array binding signal (z-score) [6]: -0.064 | glycan array binding signal (z-score) [4]: -0.12 | glycan array binding signal (z-score) [7]: -0.124

MpAFP RI GFP (Marinomonas primoryensis)
glycan array binding signal (z-score) [8]: -0.022 | glycan array binding signal (z-score) [9]: -0.489 | glycan array binding signal (z-score) [5]: -0.439

6RG (Lolium perenne), B9U140
glycan array binding signal (z-score) [10]: -0.169

Aggrecan (Rattus norvegicus), NP_071526
glycan array binding signal (z-score) [8]: -0.131
